# Source: PubChem BioAssay
# Results filed as inconclusive are left out. Calls of active or inactive are those of the source.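 The calls were made as follows, unless noted: active = normalized viability below 100% at a tested concentration; inactive = the rest.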
# Key:
# [1] = growth inhibition of DIPG glioma cells, dose response, cell-based, SU-DIPG-XVII, MIPE5.0, CellTiter-Glo, qHTS (AID 1347060; cut-off not given, nearly all actives have AC50 up to about 26 µM;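 as to AC50: cells exposed to compound for 48 hours before viability readout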); settings: SU-DIPG-XVII viability, CellTiter-Glo ATP luminescence
# [2] = growth inhibition of DIPG glioma cells, dose response, cell-based, SU-DIPG-XIII, MIPE4.0, CellTiter-Glo, qHTS (AID 1347061; cut-off not given, nearly all actives have AC50 up to about 37 µM;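 also: cells exposed to compound for 48 hours before readout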); settings: SU-DIPG-XIII viability, CellTiter-Glo ATP luminescence
# [3] = growth inhibition of DIPG glioma cells, dose response, cell-based, JHH-DIPG-1, MIPE4.0, CellTiter-Glo, qHTS (AID 1347062; cut-off not given, nearly all actives have AC50 up to about 27 µM;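 as to AC50: cells exposed to compound for two days before readout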); settings: JHH-DIPG-1 viability, CellTiter-Glo ATP luminescence
# [4] = growth inhibition of DIPG glioma cells, dose response, cell-based, SU-DIPG-IV, MIPE4.0, CellTiter-Glo, qHTS (AID 1347063; cut-off not given, nearly all actives have AC50 up to about 30 µM;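 also: compound exposure lasted 48 hours before the viability readout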); settings: SU-DIPG-IV viability, CellTiter-Glo ATP luminescence
# [5] = viability loss in pontine glioma line – cell-based, SU-DIPG-XXV, MIPE5.0, CellTiter-Glo, qHTS, dose response (AID 1347065; cut-off not given, nearly all actives have AC50 up to about 26 µM;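 also: cells exposed to compound for 48 hours before ATP readout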); settings: CellTiter-Glo ATP luminescence
# [6] = SU-DIPG-VI glioma cell viability, MIPE4.0 library, CellTiter-Glo luminescence, qHTS (AID 1347066; cut-off not given, nearly all actives have AC50 up to about 30 µM;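 also: cells exposed to compound for 48 hours before readout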); settings: CellTiter-Glo ATP luminescence
# [7] = JHH-DIPG-1 glioma cell viability, MIPE5.0 library, CellTiter-Glo luminescence, qHTS (AID 1347067; cut-off not given, nearly all actives have AC50 up to about 26 µM;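 also: cells exposed to compound for 48 hours before readout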); settings: JHH-DIPG-1 glioma viability, CellTiter-Glo ATP luminescence
# [8] = SU-DIPG-XXV glioma cell viability, MIPE5.0 library, qHTS (AID 1347068; cut-off not given, nearly all actives have IC50 up to about 30 µM;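 as to IC50: cells exposed to compound for 48 hours before viability readout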)
# [9] = sensitizers of A549 cells to miR-34 induction, primary screen, imaging, A549 dox-inducible miR-34, nuclei and caspase counts (AID 1347080;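 active = compounds whose cell count with miR-34 switched on is under 0.7 times the count with it off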); settings: A549 miR-34 inducible, Hoechst nuclei count, 48 h
# [10] = modifiers of HSF1 nuclear foci, imaging, Selleck Cancer Library (AID 1347162; in the data active = plate-normalised HSF1 focus index below about 0.46); settings: human cells, at 10 µM; SSMD: measured here: HSF1 foci SSMD mean; cell count: measured here: cell number; plate-normalised HSF1 focus index: stronger effect = lower value
# [11] = ovarian cancer cell viability with rucaparib, profiling panel, oncology-focused library, rucaparib conditional (AID 1508598); settings: patient-derived ovarian cancer cells, CellTiter-Glo viability, 144 h, stronger effect = lower value
compound,measurement,setting,value
C[C@@H]1CC[C@@]2(OC1)OC1CC3C4CC=C5CC(O)CCC5(C)C4CCC3(C)C1[C@@H]2C (stereo partly specified),outcome,[1],inactive
same,outcome,[2],inactive
same,outcome,[3],inactive
same,outcome,[4],inactive
same,outcome,[5],inactive
same,outcome,[6],inactive
same,outcome,[7],inactive
same,outcome,[8],inactive
CC(C)[C@H](C(=O)Nc1ccc(C(=O)NO)cc1)c1ccccc1,AC50,[1],1860 nM (active)
same,AC50,[2],3720 nM (active)
same,AC50,[3],1870 nM (active)
same,AC50,[4],2350 nM (active)
same,AC50,[5],1320 nM (active)
same,AC50,[6],833 nM (active)
same,fold change,"[9]; stronger effect = lower value, cell number ratio, induced over uninduced",0.834 (inactive)
same,fold change,[9]; measured here: relative caspase fold change +Dox/-Dox,1.7
same,cell count,"[9]; measured here: total cells with miR-34 induction, stronger effect = lower value",1610
same,cell count,[9]; measured here: total cells without miR-34 induction,1930
same,SSMD,[10],-4.69
same,cell count,[10],7300
same,plate-normalised HSF1 focus index,[10],0.833 (inactive)
same,viability,"[11]; at 0.000305 µM, OCI-C5x cells, with rucaparib 10 µM, 100% = cells with rucaparib alone",112% (inactive)
same,viability,"[11]; at 0.000305 µM, OCI-C5x cells, without rucaparib",136% (inactive)
same,viability,"[11]; at 0.000305 µM, OCI-P5x cells, with rucaparib 20 µM, 100% = cells with rucaparib alone",105% (inactive)
same,viability,"[11]; at 0.000305 µM, OCI-P5x cells, without rucaparib",114% (inactive)
same,viability,"[11]; at 0.00122 µM, OCI-C5x cells, with rucaparib 10 µM, 100% = cells with rucaparib alone",116% (inactive)
same,viability,"[11]; at 0.00122 µM, OCI-C5x cells, without rucaparib",139% (inactive)
same,viability,"[11]; at 0.00122 µM, OCI-P5x cells, with rucaparib 20 µM, 100% = cells with rucaparib alone",102% (inactive)
same,viability,"[11]; at 0.00122 µM, OCI-P5x cells, without rucaparib",116% (inactive)
same,viability,"[11]; at 0.00488 µM, OCI-C5x cells, with rucaparib 10 µM, 100% = cells with rucaparib alone",104% (inactive)
same,viability,"[11]; at 0.00488 µM, OCI-C5x cells, without rucaparib",135% (inactive)
same,viability,"[11]; at 0.00488 µM, OCI-P5x cells, with rucaparib 20 µM, 100% = cells with rucaparib alone",87.9% (active)
same,viability,"[11]; at 0.00488 µM, OCI-P5x cells, without rucaparib",107% (inactive)
same,viability,"[11]; at 0.0195 µM, OCI-C5x cells, with rucaparib 10 µM, 100% = cells with rucaparib alone",101% (inactive)
same,viability,"[11]; at 0.0195 µM, OCI-C5x cells, without rucaparib",139% (inactive)
same,viability,"[11]; at 0.0195 µM, OCI-P5x cells, with rucaparib 20 µM, 100% = cells with rucaparib alone",89.2% (active)
same,viability,"[11]; at 0.0195 µM, OCI-P5x cells, without rucaparib",110% (inactive)
same,viability,"[11]; at 0.0781 µM, OCI-C5x cells, with rucaparib 10 µM, 100% = cells with rucaparib alone",99.7% (active)
same,viability,"[11]; at 0.0781 µM, OCI-C5x cells, without rucaparib",145% (inactive)
same,viability,"[11]; at 0.0781 µM, OCI-P5x cells, with rucaparib 20 µM, 100% = cells with rucaparib alone",82.7% (active)
same,viability,"[11]; at 0.0781 µM, OCI-P5x cells, without rucaparib",92.5% (active)
same,viability,"[11]; at 0.313 µM, OCI-C5x cells, with rucaparib 10 µM, 100% = cells with rucaparib alone",46.8% (active)
same,viability,"[11]; at 0.313 µM, OCI-C5x cells, without rucaparib",41.1% (active)
same,viability,"[11]; at 0.313 µM, OCI-P5x cells, with rucaparib 20 µM, 100% = cells with rucaparib alone",49.2% (active)
same,viability,"[11]; at 0.313 µM, OCI-P5x cells, without rucaparib",66.8% (active)
same,viability,"[11]; at 1.25 µM, OCI-C5x cells, with rucaparib 10 µM, 100% = cells with rucaparib alone",10.3% (active)
same,viability,"[11]; at 1.25 µM, OCI-C5x cells, without rucaparib",11% (active)
same,viability,"[11]; at 1.25 µM, OCI-P5x cells, with rucaparib 20 µM, 100% = cells with rucaparib alone",31.4% (active)
same,viability,"[11]; at 1.25 µM, OCI-P5x cells, without rucaparib",39.9% (active)
same,viability,"[11]; at 5 µM, OCI-C5x cells, with rucaparib 10 µM, 100% = cells with rucaparib alone",5.04% (active)
same,viability,"[11]; at 5 µM, OCI-C5x cells, without rucaparib",5.5% (active)
same,viability,"[11]; at 5 µM, OCI-P5x cells, with rucaparib 20 µM, 100% = cells with rucaparib alone",2.82% (active)
same,viability,"[11]; at 5 µM, OCI-P5x cells, without rucaparib",3.14% (active)
CCC[C@@H](C=O)NC(=O)[C@H](CC(C)C)NC(=O)[C@H](CC(C)C)NC(=O)OCc1ccccc1,AC50,[1],332 nM (active)
same,AC50,[2],935 nM (active)
same,AC50,[3],372 nM (active)
same,AC50,[4],148 nM (active)
same,AC50,[5],186 nM (active)
same,AC50,[6],526 nM (active)
same,AC50,[7],525 nM (active)
same,IC50,[8],590 nM (active)
COC1CCC(N(C(=O)C2CCC(C)CC2)c2cc(C3=CCCCC3)sc2C(=O)O)CC1 (stereo unspecified),outcome,[1],inactive
same,outcome,[2],inactive
same,outcome,[3],inactive
same,outcome,[4],inactive
same,outcome,[5],inactive
same,outcome,[7],inactive
same,outcome,[8],inactive
Cc1[nH]nc2ccc(-c3cncc(OC[C@@H](N)Cc4ccccc4)c3)cc12,AC50,[1],1660 nM (active)
same,AC50,[2],4690 nM (active)
same,AC50,[3],1180 nM (active)
same,AC50,[4],2640 nM (active)
same,AC50,[5],1480 nM (active)
same,AC50,[6],10500 nM (active)
same,AC50,[7],1480 nM (active)
same,IC50,[8],1660 nM (active)
